The source of these data is PubChem BioAssay (NCATS).

Molecules are shown by their SMILES. Records with an inconclusive call do not appear. The source made the active and inactive calls. Unless noted, calls follow the shape of the full dose curve.

Cytochrome P450 1A2 (Homo sapiens), sequence (P05177 whole entry, looked up): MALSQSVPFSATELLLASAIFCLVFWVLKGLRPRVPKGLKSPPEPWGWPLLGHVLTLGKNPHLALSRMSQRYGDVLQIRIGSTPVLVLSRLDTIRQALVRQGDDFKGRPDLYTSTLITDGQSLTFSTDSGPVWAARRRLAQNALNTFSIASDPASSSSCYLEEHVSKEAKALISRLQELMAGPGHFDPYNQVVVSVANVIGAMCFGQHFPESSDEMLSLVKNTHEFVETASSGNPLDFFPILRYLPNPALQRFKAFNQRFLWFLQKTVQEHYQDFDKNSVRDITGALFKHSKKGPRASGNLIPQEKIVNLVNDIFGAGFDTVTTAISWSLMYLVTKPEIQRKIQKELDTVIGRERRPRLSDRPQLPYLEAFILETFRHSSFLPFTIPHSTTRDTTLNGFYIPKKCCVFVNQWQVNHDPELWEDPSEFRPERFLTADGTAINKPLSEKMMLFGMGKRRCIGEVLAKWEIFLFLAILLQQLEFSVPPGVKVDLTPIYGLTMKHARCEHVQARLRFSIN

The target of one experiment is Cytochrome P450 1A2 (Homo sapiens) (UniProt P05177). Put plainly: p450-cyp1a2 (AID 410). Also: potency is read from the fitted curve at half-maximal effect.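 As to activity change, negative = inhibition: -100% = full effect of reference inhibitor.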 The conditions noted are these: recombinant CYP1A2, luciferin-ME demethylation, luminescence; series mostly up to 11.4 µM; activity change, negative = inhibition: at the top concentration. In a few lines:
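O-Demethylation of luciferin 6' methyl ether by human CYP1A2 is monitored as luciferase luminescence. Substrate sits at Km (100uM); enzyme is 20nM. Values are scaled to 57 uM furafylline as maximal inhibition.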
As for `O=C(O)C[C@H](Cc1ccc2c(c1)OCO2)C(=O)O`, the “activity change, negative = inhibition” value is -20% (inactive). Consider `CC(=O)OCC(=O)[C@]12OC(C)(C)O[C@@H]1C[C@H]1[C@H]3CC=C4C[C@@H](O)CC[C@]4(C)[C@H]3CC[C@]12C`, for which the “activity change, negative = inhibition” value was 4.1% (inactive). Consider `COc1ccc2cc1Oc1ccc(cc1)C[C@H]1c3cc(c(OC)cc3CCN1C)Oc1c(OC)c(OC)cc3c1[C@@H](C2)N(C)CC3`, for which the Potency entry is “inactive”. Consider `N[C@@H](CSCc1ccccc1)C(=O)O`, for which the “activity change, negative = inhibition” value is -9.6% (inactive).

Take `CN(C)[C@H]1C(=O)C(C(=O)NCN2CCCC2)=C(O)[C@]2(O)C(=O)C3=C(O)c4c(O)cccc4[C@](C)(O)[C@H]3C[C@H]12`: the “activity change, negative = inhibition” value was -17.5% (inactive). On to `CN(C)c1ccc(-c2cc(NCc3ccccc3)ncn2)cc1`, for which the Potency was 1 µM (active). Consider `COc1ccccc1-c1nc(NCc2ccccc2)c2ccccc2n1`, for which the Potency was 0.398 µM (active). As for `C[C@]12CC[C@H]3c4ccc(O)cc4CC[C@@H]3[C@H]1CC[C@@H]2OC(=O)CCC1CCCC1`, the “activity change, negative = inhibition” value is -12.2% (inactive). On the same count and under the same terms, the figure for `Nc1nc2c(ncn2[C@@H]2C=C[C@@H](CO)C2)c(=O)[nH]1` is -4.3% (inactive). Take `CN(N=O)c1ccc(/C=C\c2ccnc3ccccc23)cc1`: the Potency is 0.158 µM (active). Same read-out and setting: for `COc1cccc(Cn2c(=O)c(C)nc3cnc(Oc4cccc(Cl)c4)nc32)c1` the value was 25.1 µM (active); for `Cc1nc2cnc(OCc3ccccc3)nc2n(Cc2ccc(F)cc2)c1=O`, 7.94 µM (active). With `NS(=O)(=O)c1cc(C(=O)O)c(O)c2ccccc12`, the “activity change, negative = inhibition” value is -19.2% (inactive).

Consider `CN(C)Cc1ccccc1-c1ccc2ncnc(NC3CCNCC3)c2c1`, for which the “activity change, negative = inhibition” value was -9.2% [at 57 µM] (inactive). `COc1ccc(-n2c(=O)c(C)nc3cnc(Oc4cccc(Cl)c4)nc32)cc1`: the Potency was 7.94 µM (active). The same measure, in the same setting: the figure for `CSc1nc(C)cc(Nc2ccc(O)c(CN3CCOCC3)c2)n1` is 3.98 µM (active).

`O=C(O)[C@@H](S)[C@H](S)C(=O)O`: the “activity change, negative = inhibition” value was -20.1% (inactive). For the compound `CNc1ncncc1-c1ccc(C(=O)N(C)C)cc1`, the Potency is 15.8 µM (active). For `O=C(O)c1cc(N=Nc2ccc([N+](=O)[O-])cc2)ccc1O`, the activity change, negative = inhibition was -15.3% [at 2.29 µM] (inactive). On the same count and under the same terms, the figure for `Cc1c(C)c(C)c(CC2(C)CSC2)c(CC2(C)CSC2)c1C` is -16.1% (inactive). Still for that read-out and setting: the figure for `CC(C)(C)NC[C@@H](O)c1ccc(O)c(CO)n1` is 10.1% [at 2.29 µM] (inactive); for `CC(C)Cn1cnc2c(Sc3c([N+](=O)[O-])ncn3C)nc(N)nc21` it is 8.1% [at 2.29 µM] (inactive).

For `C/C(=N\O)c1cccc[n+]1Cc1ccccc1`, the “activity change, negative = inhibition” value is -1% (inactive).

As for `NS(=O)(=O)c1cc2c(cc1Cl)N[C@H](Cc1ccccc1)NS2(=O)=O`, the Potency was 3.16 µM (active). As to `NC(=O)[C@@H]1CCCN1Cc1ccc2c(c1)OCO2`, the Potency is 3.16 µM (active).

Test system in a further experiment: not listed separately
Nature of the experiment: NFAT Signaling Pathway (AID 444; active = well fitted curve in either direction with a large enough effect, not every such curve was filed as active;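 also: carbachol stimulus at about its EC50 of 1 µM final; % is scaled to controls: 0 for no effect and ±100 for the full control effect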). To be noted: Jurkat NFAT-bla M1, carbachol, beta-lactamase ratio, 5 h; at 7.69 µM (top of the series) unless noted. In a few lines:
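Jurkat cells with NFAT-driven β-lactamase reporter and co-expressed M1 receptor, stimulated with carbachol (final 1 uM, ~EC50), compound titration, 5 h at 37 °C. CCF4 loaded 1 h at RT; 460/530 nm ratio gave %activity and AC50.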
Turning to `O=C(O)C[C@H](Cc1ccc2c(c1)OCO2)C(=O)O`, the activity change, negative = inhibition is -29.5% (inactive). As for `CC(=O)OCC(=O)[C@]12OC(C)(C)O[C@@H]1C[C@H]1[C@H]3CC=C4C[C@@H](O)CC[C@]4(C)[C@H]3CC[C@]12C`, the activity change, negative = inhibition was -9.45% (inactive). For `N[C@@H](CSCc1ccccc1)C(=O)O`, the activity change, negative = inhibition is 3.49% (inactive).

Regarding `CN(C)[C@H]1C(=O)C(C(=O)NCN2CCCC2)=C(O)[C@]2(O)C(=O)C3=C(O)c4c(O)cccc4[C@](C)(O)[C@H]3C[C@H]12`, the activity change, negative = inhibition was 6.5% (inactive). Still for that read-out and setting: for `CN(C)c1ccc(-c2cc(NCc3ccccc3)ncn2)cc1` the value was 12.6% (inactive); for `COc1ccccc1-c1nc(NCc2ccccc2)c2ccccc2n1`, -19.4% (inactive).

In the case of `C[C@]12CC[C@H]3c4ccc(O)cc4CC[C@@H]3[C@H]1CC[C@@H]2OC(=O)CCC1CCCC1`, the activity change, negative = inhibition was -0.474% (inactive).

Consider `Nc1nc2c(ncn2[C@@H]2C=C[C@@H](CO)C2)c(=O)[nH]1`, for which the activity change, negative = inhibition was 10.3% (inactive). On to `CN(N=O)c1ccc(/C=C\c2ccnc3ccccc23)cc1`, for which the activity change, negative = inhibition was 7.28% (inactive). On the same count and under the same terms, for `COc1cccc(Cn2c(=O)c(C)nc3cnc(Oc4cccc(Cl)c4)nc32)c1` the value was -7.01% (inactive).

Regarding `Cc1nc2cnc(OCc3ccccc3)nc2n(Cc2ccc(F)cc2)c1=O`, the activity change, negative = inhibition was -22.3% (inactive). For the compound `NS(=O)(=O)c1cc(C(=O)O)c(O)c2ccccc12`, the activity change, negative = inhibition is 12.4% (inactive). For `CN(C)Cc1ccccc1-c1ccc2ncnc(NC3CCNCC3)c2c1`, the activity change, negative = inhibition was -12.2% (inactive). The same measure, in the same setting: the figure for `COc1ccc(-n2c(=O)c(C)nc3cnc(Oc4cccc(Cl)c4)nc32)cc1` is -1.69% (inactive); for `CSc1nc(C)cc(Nc2ccc(O)c(CN3CCOCC3)c2)n1` it is 12.3% (inactive); for `O=C(O)[C@@H](S)[C@H](S)C(=O)O` it is -7.29% (inactive). Still for that read-out and setting: for `CNc1ncncc1-c1ccc(C(=O)N(C)C)cc1` the value was 7.99% (inactive); for `O=C(O)c1cc(N=Nc2ccc([N+](=O)[O-])cc2)ccc1O`, 28.6% (inactive). As for `Cc1c(C)c(C)c(CC2(C)CSC2)c(CC2(C)CSC2)c1C`, the activity change, negative = inhibition is 0.756% (inactive). Take `CC(C)(C)NC[C@@H](O)c1ccc(O)c(CO)n1`: the activity change, negative = inhibition is 10.1% (inactive). With `CC(C)Cn1cnc2c(Sc3c([N+](=O)[O-])ncn3C)nc(N)nc21`, the activity change, negative = inhibition was -13.9% (inactive). Regarding `C/C(=N\O)c1cccc[n+]1Cc1ccccc1`, the activity change, negative = inhibition was -12.3% (inactive). Still for that read-out and setting: the figure for `NS(=O)(=O)c1cc2c(cc1Cl)N[C@H](Cc1ccccc1)NS2(=O)=O` is 23.7% (inactive); for `NC(=O)[C@@H]1CCCN1Cc1ccc2c(c1)OCO2` it is 7.42% (inactive).
